aSyn UTR act: Activators working through SNCA 5'UTR binding (MLPCN). alpha-synuclein 5'UTR reporter, activators screen. activity score, % (tested at 7.5 µM), hits read low. actives 7.1% (n = 300,000); in the data active = activity score below about -60%
* hit, by the source's call. Not all results are given here.

SMILES | aSyn UTR act
CCOc1ccc(/C=C2\SC(=S)N(CCC(=O)O)C2=O)cc1 | 114.6
O=C(Nc1nc(-c2cc(Cl)sc2Cl)cs1)c1cccs1 | -157.7*
CC1CCc2nc(/C(C#N)=C/c3cccnc3)sc2C1 (configuration not stated) | -191.7*
CC(C)Oc1cc(O)c2c(=O)c(-c3ccc(O)cc3)coc2c1 | -138.3*
O=C(Nc1nnc(C(F)(F)F)s1)C1COc2ccccc2O1 (configuration not stated) | -69.1*
CCOc1ccc(NC(=O)CCC(=O)NNC(=O)COc2ccc(C)cc2Br)cc1 | -76.9*
Cc1cccc(OCCOC(=O)c2c(-c3ccccc3)noc2C)c1 | -96.7*
Cn1cccc1CNC(=O)Nc1ccc(Cl)cc1 | -115.5*
Cc1nc2sc(C(=O)c3ccccc3)c(N)c2c(C)c1C | -67.8*
Cc1sc2ncnc(N=Nc3c(O)[nH]c4ccccc34)c2c1C | -140.9*
CC(=O)N/C(N)=N/c1nc(=O)c2ccccc2s1 | -98.7*
CC(C)C(=O)Nc1ccc(C(=O)Nc2nnc(C(C)C)s2)cc1 | -107.4*
O=C(N/C=C/c1ccccc1)c1ccccc1 | -134.9*
COc1ccc(C(=O)C(CN2CCOCC2)c2ccccc2)cc1F (configuration not stated) | -108.1*
COc1ccc(CNC(=O)c2nc(S(=O)(=O)Cc3ccccc3)ncc2Cl)cc1 | 48.8
O=C(Nc1ccc2oc(=O)ccc2c1)c1cc2ccccc2o1 | -176.6*
Cc1ccc(Nc2nc(CSc3nnc(-c4ccc(F)cc4)n3C)cs2)cc1 | -144.0*
COc1ccc(-c2[nH]ncc2CN2CCC(O)(c3ccc(Cl)cc3)CC2)cc1 | 87.4
Cc1c(C(=O)Nc2ccccc2)sc2nc(-c3ccccc3)cn12 | -160.5*
CCOC(=O)c1sc(NC(=O)c2sccc2C)cc1C | -82.1*
Cc1ccc(NC(=O)c2cc3ccccc3oc2=N)cc1 | 81.7
COc1ccc(C(=O)/C=C/C(=O)N(CC(=O)NC2CCCCC2)CC2CCCO2)c(O)c1 (configuration not stated) | 73.4
O=C(Nc1ccc(F)cc1)c1ccccc1F | -135.0*
Cc1cc2ccccc2n1CCNC(=O)c1ccc(Br)o1 | -77.6*
Cc1cc2oc3ccc(NCCCn4ccnc4)cc3c(=O)c2cc1C | -85.9*
SMILES | aSyn UTR act
CCC(C)n1ncn(-c2ccc(N3CCN(c4ccc(OCC5COC(Cn6cncn6)(c6ccc(Cl)cc6Cl)O5)cc4)CC3)cc2)c1=O (configuration not stated) | 100.0
CC(C)n1cc(/C=N/Nc2ccc(C(=O)O)cc2)c2ccccc21 | -79.3*
CCOc1cccc(C(=O)NC2=NCCS2)c1 | -103.8*
Clc1ccc(CSc2nnc3ccccn23)c(Cl)c1 | -74.8*
Cc1ccc(OCC(=O)Nc2ccc3c(c2)OCO3)c(C)c1 | -174.9*
COc1cccc2cc(-c3ccccc3)c(=O)oc12 | -112.6*
FC(F)Sc1ccc(Nc2ncnc3nc[nH]c23)cc1 | -73.3*
Cc1ccc(-c2nnc(SCC(C)C)n2C)cc1 | -146.0*
CC(=O)c1ccc(NC(=O)Nc2ccc(Cl)cc2)cc1 | -192.6*
COC(=O)CSc1nc(-c2ccccc2)cc(-c2ccco2)c1C#N | -63.8*
CCOc1ccccc1NC(=S)/C(=C(\[O-])c1ccc2c(c1)OCCO2)[n+]1ccc(CC)cc1 | -64.2*
CCC(=O)c1ccc(-c2ccccc2)cc1 | -89.3*
COCc1nnc(NC(=O)c2cccc(NC(=O)C(C)C)c2)s1 | -72.7*
CCc1ccc(Nc2nnc(SCC(=O)NCCN3C(=O)CSC3=O)s2)cc1 | -65.1*
Cc1cc(NC(=O)c2ccc(C)c(C)c2)no1 | -106.2*
COc1cc(C)ccc1OCc1cc(C(=O)N2CCCCCCC2)no1 | -62.3*
CCCCOc1ccc(-c2nc(SCC(N)=O)n[nH]2)cc1 | -114.2*
O=C(COc1ccccc1)Nc1cccc(-c2cn3cccnc3n2)c1 | -83.9*
Cc1ccnc(Nc2nc(-c3sc(C)nc3C)cs2)c1 | -160.6*
COc1ccccc1Nc1ncnc2c1cnn2-c1cccc(C)c1 | -84.4*
COc1cc(C2=NOC(C(=O)Nc3ccc4c(c3)OCO4)C2)cc(OC)c1OC (configuration not stated) | -64.4*
Cn1cnnc1SCc1ccc(-c2ccc(Br)cc2)o1 | -72.4*
COc1ccc(CCn2c(=N)c(C(=O)NC3CCCC3)cc3c(=O)n4ccccc4nc32)cc1OC | -61.9*
CCOC(=O)c1cc(-c2ccccc2)sc1NC(=O)COC(=O)c1cccc(S(N)(=O)=O)c1 | 71.6
CCCN1CCC(=NNc2ccc(S(=O)(=O)N(CC)CC)cc2[N+](=O)[O-])CC1 | 78.9
SMILES | aSyn UTR act
Clc1ccc(-c2noc(CN3CCOCC3)n2)cc1 | -86.2*
O=C(Nc1ccccc1)Nc1nnc(-c2ccccc2)s1 | -161.6*
Nc1nc(-c2ccccn2)nc(N)c1Cc1ccccc1F | -246.3*
N#C/C(=C\C=C\c1ccccc1)C(=O)NCc1ccco1 | -63.1*
CN(C)C(=S)Nc1ccc2ccccc2c1 | -66.6*
NNC(=O)c1[nH]c2ccccc2c1-c1ccccc1 | 95.7
CCOC(=O)c1ccc(Nc2nc(N)c3cc(OC)c(OC)cc3n2)cc1 | -104.3*
Cc1ccc(C(=O)NNC(=O)c2ccco2)cc1 | -69.2*
Cc1ccc(-n2nnnc2Sc2nc([N+](=O)[O-])nn2C)cc1 | -70.6*

Bioassay records as filed in PubChem.
